# Results reported in the supplement of paper PMC9023506.
# Structures can show the parent of a compound that is named as a salt.
# System: Danio rerio larvae (5 dpf)
# Assay: habituation to 1-s acoustic pulses, difference vs DMSO (percentage points (treated minus DMSO)); higher = more of the behaviour than the DMSO vehicle control
# Conditions: 10 µM; exposure time: 3 h pre-incubation + 3 h imaging
# Description: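 5-dpf wild-type zebrafish larvae were imaged in 96-well plates. They were treated with 190 Tocris FDA-approved drugs at 10 µM (1 µl/ml DMSO) for 3 h before and 3 h during imaging at 28.5 °C, 48 larvae per drug. Automated image analysis gave % time moving and optomotor responses. Values are drug group mean minus DMSO vehicle mean (n=844), in percentage points, for 10 behaviours.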
row,Compound,habituation to 1-s acoustic pulses
1,CN(C)CCc1c[nH]c2ccc(Cn3cncn3)cc12 [Rizatriptan benzoate],-2.41
2,CC1(C)O[C@@H]2[C@@H](CO[C@@]3(COS(N)(=O)=O)OC(C)(C)O[C@@H]23)O1 [Topiramate],-3.26
3,O=C(O)C[C@H](O)C[C@H](O)/C=C/c1c(C2CC2)nc2ccccc2c1-c1ccc(F)cc1 [Pitavastatin calcium],-6.74
4,CC(C)OC(=O)C(C)(C)Oc1ccc(C(=O)c2ccc(Cl)cc2)cc1 [Fenofibrate],-5.04
5,O=C(O[C@@H]1C[C@@H]2C[C@H]3C[C@H](C1)N2CC3=O)c1c[nH]c2ccccc12 [Dolasetron mesylate],2.06
6,CC(C)C(=O)OCC(=O)[C@@]12O[C@H](C3CCCCC3)O[C@@H]1C[C@H]1[C@@H]3CCC4=CC(=O)C=C[C@]4(C)[C@H]3[C@@H](O)C[C@@]12C [Ciclesonide],-1.43
7,CC(c1cc2ccccc2s1)N(O)C(N)=O (stereo not given) [Zileuton],7.12
8,Nc1ncn([C@H]2C[C@H](O)[C@@H](CO)O2)c(=O)n1 [Decitabine],5.67
9,COC(c1ccccc1)(c1ccccc1)[C@H](Oc1nc(C)cc(C)n1)C(=O)O [Ambrisentan],1.34
10,CCOc1nc2cccc(C(=O)O)c2n1Cc1ccc(-c2ccccc2-c2nnn[nH]2)cc1 [Candesartan],4.86
11,C#CCN[C@@H]1CCc2ccccc21 [Rasagiline mesylate],2.65
12,NS(=O)(=O)c1cc(C(=O)O)c(NCc2ccco2)cc1Cl [Furosemide],1.08
13,CC#C[C@]1(O)CC[C@H]2[C@@H]3CCC4=CC(=O)CCC4=C3[C@@H](c3ccc(N(C)C)cc3)C[C@@]21C [Mifepristone],-0.152
14,CCOC(=O)C1=C(COCCN)NC(C)=C(C(=O)OC)C1c1ccccc1Cl (stereo not given) [Amlodipine besylate],-2.17
15,CC(C)Nc1cccnc1N1CCN(C(=O)c2cc3cc(NS(C)(=O)=O)ccc3[nH]2)CC1 [Delavirdine mesylate],-7.61
16,COc1cc2ncnc(Nc3ccc(F)c(Cl)c3)c2cc1OCCCN1CCOCC1 [Iressa],0.91
17,Cc1ccc(-c2cc(C(F)(F)F)nn2-c2ccc(S(N)(=O)=O)cc2)cc1 [Celecoxib],-9.42
18,O=C(O)CCCc1ccccc1 [Sodium 4-Phenylbutyrate],-4.19
19,N[C@@H]1[C@H]2CN(c3nc4c(cc3F)c(=O)c(C(=O)O)cn4-c3ccc(F)cc3F)C[C@@H]12 [Trovafloxacin mesylate],-3.6
20,OC(CNCC(O)C1CCc2cc(F)ccc2O1)C1CCc2cc(F)ccc2O1 (stereo not given) [Nebivolol hydrochloride],-9.34

row,Compound,habituation to 1-s acoustic pulses
1,N#C[C@@H]1C[C@@H]2C[C@@H]2N1C(=O)[C@@H](N)C12CC3CC(CC(O)(C3)C1)C2 [Saxagliptin hydrochloride],1.97
2,CC(C)N(CCCCOCC(=O)NS(C)(=O)=O)c1cnc(-c2ccccc2)c(-c2ccccc2)n1 [Selexipag],-0.45
3,CCc1nc(N)nc(N)c1-c1ccc(Cl)cc1 [Pyrimethamine],5.04
4,CNC(=O)c1ccccc1Sc1ccc2c(/C=C/c3ccccn3)n[nH]c2c1 [Axitinib],-2.02
5,CC(C)c1ccc2oc3nc(N)c(C(=O)O)cc3c(=O)c2c1 [Amlexanox],-1.39
6,CC(=O)O[C@H]1C(=O)[C@@]2(C)[C@H]([C@H](OC(=O)c3ccccc3)[C@]3(O)C[C@H](OC(=O)[C@H](O)[C@@H](NC(=O)c4ccccc4)c4ccccc4)C(C)=C1C3(C)C)[C@]1(OC(C)=O)CO[C@@H]1C[C@@H]2O [Taxol],-2.74
7,C[C@]12CC[C@@H]3c4ccc(O)cc4C[C@@H](CCCCCCCCC[S+]([O-])CCCC(F)(F)C(F)(F)F)[C@H]3[C@@H]1CC[C@@H]2O (stereo not given in full),-2.82
8,O=c1n(CCCN2CCN(c3cccc(Cl)c3)CC2)nc2ccccn12 [Trazodone hydrochloride],-10.7
9,C=C1[C@H](CO)[C@@H](O)C[C@@H]1n1cnc2c(=O)[nH]c(N)nc21 [Entecavir],3.17
10,CN(C)CC/C=C1/c2ccccc2COc2ccc(CC(=O)O)cc21 [Olopatadine hydrochloride],0.997
11,Cc1nnc(C(C)C)n1C1C[C@H]2CC[C@@H](C1)N2CC[C@H](NC(=O)C1CCC(F)(F)CC1)c1ccccc1 (stereo in doubt) [Maraviroc],2.48
12,Cc1ccc(NC(=O)c2ccc(CN3CCN(C)CC3)cc2)cc1Nc1nccc(-c2cccnc2)n1 [Imatinib mesylate],3.16
13,CC(=O)Oc1ccccc1C(=O)O [Aspirin],-5.13
14,OCCN1C[C@H](O)[C@@H](O)[C@H](O)[C@H]1CO [Miglitol],0.997
15,C/C(O)=C(\C#N)C(=O)Nc1ccc(C(F)(F)F)cc1 [Teriflunomide],-1.26
16,C[C@@H](O[C@H]1OCCN(Cc2n[nH]c(=O)[nH]2)[C@H]1c1ccc(F)cc1)c1cc(C(F)(F)F)cc(C(F)(F)F)c1 [Aprepitant],0.23
17,N#Cc1ccc2[nH]cc(CCCCN3CCN(c4ccc5oc(C(N)=O)cc5c4)CC3)c2c1 [Vilazodone hydrochloride],-3.73
18,CCCCc1nc(Cl)c(CO)n1Cc1ccc(-c2ccccc2-c2nnn[nH]2)cc1 [Losartan potassium],0.91
19,CCOC(=O)C1=C(C)NC(C)=C(C(=O)OC)C1c1cccc(Cl)c1Cl (stereo not given) [Felodipine],-11.1
20,COc1ccc(Cl)cc1C(=O)NCCc1ccc(S(=O)(=O)NC(=O)NC2CCCCC2)cc1 [Glibenclamide],-1.87
